Shown are actives, neighbours in structure and some others; about 3.7% of the full set was active somewhere.
TIM10 inh: growth inhibitors of TIM10 yeast strain; inhibition, % at 10 µM; S. cerevisiae TIM10 strain growth, BacTiter-Glo luminescence, 24 h; 1.4% of 330,000 active;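 active means inhibition of 40% or more at the single tested concentration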;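 further: wild-type TIM10 isogenic control strain grown at permissive 25 °C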
tim10-1 inh: growth inhibitors of tim10-1 mutant yeast. S. cerevisiae tim10-1 ts strain growth, BacTiter-Glo, 24 h. inhibition, % at 20 µM. 2.2% of 330,000 active;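 active means inhibition of at least 40%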;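 further: mutant grown at 25 °C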
PfHsp90 set2: reduces growth (ATP signal) of yeast expressing P. falciparum Hsp90; 0.32% of 310,000 active; S. cerevisiae expressing PfHsp90, BacTiter-Glo ATP, 48 h; yeast lacking PDR1 and PDR3 efflux regulators; AID 504621; inhibition, % at 9.4 µM;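 active means every replicate shows inhibition above about 80%, whatever the replicate mean, limit read from the data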
NLRP3 yeast inh: NALP3 inhibition in yeast | Yeast reconstituted NLRP3/ASC/caspase-1, beta-gal luminescence, 24 h | inhibition, % at 10 µM | 0.39% of 330,000 active | AID 2825;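 active means inhibition of 50% or more; inactive means inhibition below 50%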
tim23-1 inh: tim23-1 yeast growth inhibition | 1.3% of 330,000 active | AID 463212 | S. cerevisiae tim23-1 growth, BacTiter-Glo luminescence, 24 h | inhibition, % at 20 µM;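 active means growth inhibition of the mutant yeast at or above 50%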;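 further: temperature-sensitive mutant grown at 25 °C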
tim10-1 confirm: confirmation of tim10-1 mutant yeast growth inhibitors | AID 463213 | inhibition, % at 20 µM | 56% of 7,400 active | S. cerevisiae tim10-1 ts strain growth, BacTiter-Glo, 24 h | shares compounds with tim10-1 inh;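 active means inhibition of yeast growth at or above a set limit in either of two repeat tests at 20 µM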;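 further: tim10-1 mutant grown at permissive 25 °C to find synthetic lethal compounds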
A number is an active result; n = inactive; x = no result given.

SMILES	TIM10 inh	tim10-1 inh	PfHsp90 set2	NLRP3 yeast inh	tim23-1 inh	tim10-1 confirm
CC(=O)NN1C(=O)/C(=C/c2ccc(C(C)C)cc2)SC1=S	n	42	n	n	n	39
COC(=O)c1ccccc1NC(=O)COC(=O)Cc1ccc(S(=O)(=O)N2CCOCC2)s1	x	x	n	x	x	x
O=C1CC(c2ccccc2Cl)CC(O)=C1C=Nc1ccccc1 (centres undefined)	n	44	n	n	n	41
CCOC(=O)C(C#N)=C1CCN(Cc2ccccc2)CC1	n	n	n	n	n	x
COc1cc(/C=C/c2ccc3cccc(O)c3n2)c(Br)cc1O	n	47	n	n	n	46
CCN(CC(=O)Nc1c(F)cccc1F)C(=O)c1ccc(S(=O)(=O)N(CC)c2ccccc2)cc1	x	x	n	x	x	x
O=C(Nc1ccc(Cl)cc1)NC1CCCC1Cc1ccco1 (centres undefined)	n	n	n	n	n	x
CC(O)CNc1nc2ccccc2n1CC(=O)N1CCN(Cc2ccccc2)CC1 (centres undefined)	n	n	n	n	n	x
Cc1ccc2[nH]c(=O)c(CN(CC3COCCO3)C(=O)Nc3ccccc3F)cc2c1 (centres undefined)	n	n	n	n	n	x
CCC(C)[C@H](NS(=O)(=O)c1ccc(C)cc1)C(=O)N1CCC(C(=O)N[C@H](C(=O)O)c2ccccc2)CC1 (some centres undefined)	n	n	n	n	n	x
Cc1ccc(SCC2(O)CCN(S(=O)(=O)c3ccc(Cl)cc3)CC2)cc1	n	41	x	n	n	n
C/C(=N\NC(=O)c1cc2c(s1)CCC(C)C2)c1ccc[nH]1 (centres undefined)	n	n	n	n	n	x
Cc1[nH]nc2nc(SCC(=O)NC3CCCCC3)n(-c3ccc(Br)cc3)c(=N)c12	n	n	n	n	n	x
COc1ccc(C=C(NC(=O)c2ccccc2)C(=O)O)cc1OC	x	x	n	x	x	x
Nc1c(C(=O)NCC2CCCO2)sc2nc3c(c(-c4ccco4)c12)CC/C3=C\c1ccco1 (centres undefined)	x	x	n	x	x	x
C/C(=N\NC(=O)c1ccco1)c1cc2ccccc2o1	n	n	n	n	n	x
COc1ccc(-n2nnnc2-c2cccc(OC)c2)cc1	n	44.0	n	n	n	n
CC(C)c1ccc(NC2=CC(=O)CC(C)(C)C2)cc1	n	41	n	n	n	n
CC1(C)Cc2c(cnn2-c2ccc(F)cc2)C(NC(=O)C2CCC2)C1 (centres undefined)	n	n	n	n	n	x
O=C(COC(=O)c1ccc(S(=O)(=O)N2CCCCC2)cc1)Nc1ccccc1Cl	n	n	x	n	n	x
COc1ccc2nc3n(c(=O)c2c1)-c1cc(Cl)ccc1C(=O)NC3Cc1ccccc1 (centres undefined)	n	n	x	n	n	x
CC(C)N(C(=O)c1nn(C)c2c1CSc1ccccc1-2)C1CCCCC1	n	50	n	n	n	n
NNc1nc(Nc2ccccc2)nc(Nc2ccccc2)n1	n	51	n	n	n	42
S=c1[nH]nc(COc2ccccc2)n1/N=C/c1ccccc1Br	n	n	n	n	n	x
Cc1cc(Cl)ccc1OC(C)C(=O)Nc1cnn(CCCC(=O)O)c1 (centres undefined)	n	n	n	n	n	x
SMILES	TIM10 inh	tim10-1 inh	PfHsp90 set2	NLRP3 yeast inh	tim23-1 inh	tim10-1 confirm
Oc1c(C(Nc2nc3ccccc3s2)c2ccco2)ccc2cccnc12 (centres undefined)	n	43	131	n	n	n
CCCCC(C(=O)NC(C)(C)C)N(Cc1ccccc1Cl)C(=O)c1snc(C(N)=O)c1N (centres undefined)	n	n	n	n	n	x
Cc1cccc(NC(=O)c2ccc(S(=O)(=O)N3CCCCC3C)cc2)n1 (centres undefined)	n	41	n	n	n	n
COc1ccc(N2C(=O)CC(N3CCCCC3)C2=O)cc1 (centres undefined)	n	n	n	n	n	x
O=C(Nc1nnc(C2=COCCO2)o1)c1ccc(Br)cc1	n	42	n	n	n	39
C=CCSc1nc2c(c(C3CC=CCC3)c1C#N)CCC2 (centres undefined)	n	40.9	n	n	n	60.2
CCc1nc(C)cn1S(=O)(=O)c1cc(Br)c(C)cc1OC	n	44	n	n	n	n
O=C(COC(=O)C12CC3CC(CC(O)(C3)C1)C2)Nc1ccc(Cl)c(S(=O)(=O)N2CCOCC2)c1	n	n	n	n	n	x
COc1ccccc1C(=O)Nc1nnc(S(=O)(=O)N2CCCCC2)s1	n	48	n	n	n	n
CCc1ccc(Nc2n[n+](-c3ccccc3)c(/C=C/c3ccccc3)s2)cc1	n	43	x	n	n	n
O=C(Nc1nnc(C2=COCCO2)o1)c1ccc(Cl)cc1	n	57	n	n	n	32
Cn1c(=O)c2c(nc(SCCN3CCOCC3)n2Cc2cccc3ccccc23)n(C)c1=O	n	43.5	x	n	n	n
O=C(Nc1ccc(NC(=O)c2cccs2)cc1Cl)c1ccco1	n	n	n	n	n	x
CC(C)(C)c1ccc2c(c1)OC(C(=O)N/N=C\c1ccc[nH]1)CO2 (centres undefined)	n	42	n	n	n	n
O=C(Nc1ccccc1Cl)C(Cl)C(=O)c1ccccc1 (centres undefined)	n	42	n	n	n	31
O=C(N/N=C1\CC2CC=CC12)c1ccc(Br)cc1 (centres undefined)	n	n	n	n	n	x
O=[N+]([O-])c1ccc(NN=Cc2ccccc2O)nc1	x	x	n	x	x	x
O=C(Nc1cccc(NC(=O)c2ccc(Br)o2)c1)c1ccccc1	n	n	n	n	n	x
O=C(O)CCCC(=O)NNc1nc(-c2ccccc2)c2cc(Cl)ccc2n1	n	n	n	n	n	x
CN1C(=O)c2ccc(N3CCCC3)cc2C1=O	n	n	n	n	n	x
COC(=O)c1ccc(N2CCN(S(=O)(=O)c3ccccc3)CC2)c([N+](=O)[O-])c1	n	42	n	n	n	n
COc1ccccc1-c1nn2c(C3COc4ccccc4O3)nnc2s1 (centres undefined)	n	46	x	n	n	48
COc1ccc(/C=C/C(=O)c2cc(F)ccc2OC(=O)c2ccccc2C)cc1OC	n	41	n	n	n	n
CC(C)[C@H](NS(=O)(=O)c1ccccc1F)C(=O)OCC(=O)Nc1cccc(S(N)(=O)=O)c1	n	n	n	n	n	x
O=C(NC1CCCC1)C(c1ccc(F)cc1)N(Cc1ccc(F)cc1)C(=O)CCl (centres undefined)	n	57	n	n	n	33
SMILES	TIM10 inh	tim10-1 inh	PfHsp90 set2	NLRP3 yeast inh	tim23-1 inh	tim10-1 confirm
Cc1cccc(-n2nc(C(=O)c3ccco3)cc(-c3nc4ccccc4[nH]3)c2=N)c1	n	50	n	n	n	n
O=C1CC(=O)Nc2cc(S(=O)(=O)N3CCOc4ccc(Cl)cc43)ccc2N1	n	n	x	n	n	x
CCOc1ccccc1-c1nn2c(Cc3ccccc3)nnc2s1	n	41	x	n	n	n
Cc1ccc(C)c(S(=O)(=O)Nc2cc3c4c(c2)CCC(=O)N4CCC3)c1	n	n	n	n	n	x
CCCC(=O)NC(=S)NNC(=O)c1ccc([N+](=O)[O-])cc1	n	n	n	n	n	x
CCOC(=O)c1nnn(-c2ccccc2)c1C	n	n	n	n	n	x

Compound activity from PubChem.
